The sample as a whole holds a higher share of hits than the screen did.
Methyltransferases = Primary Screen for Target Class Profiling of Small Molecule Inhibitors of Methyltransferases; calls only at 40 µM; 25,000 tested, 3.9% active; purified enzyme, MTase-Glo SAH luminescence; stronger effect = lower value; call rule not given here
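Each enzyme was assayed with SAM and its substrate. SAH formation detected by MTase-Glo luminescence; single-point 40 uM screen[…].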
MTase-Glo ctr = inhibits MTase-Glo coupling enzymes without methyltransferase; MTase-Glo coupled enzymes, SAH conversion luminescence, no MTase; shares compounds with Methyltransferases; 180 tested, 6% active; Potency, µM (highest dose often 57.3 µM), most hits filed as inhibitors; AID 1745851; active = well fitted inhibition curve with a large enough effect; inconclusive = small, poorly fitted or top-dose-only effect
Calls only; – = inactive; ? = inconclusive; + = active, no number.

SMILES | Methyltransferases | others
CC(C)CNC(=O)N1CCn2cccc2C1C (configuration not stated) | –
COc1ccc(CC(=O)Nc2ccc3ncnc(N4CCCC4)c3c2)c(Cl)c1 | + | MTase-Glo ctr=?
Cc1ccc(C)c(Cn2nc3n(CC(C)C)c(=O)c4ccccc4n3c2=O)c1 | –
O=C(Nc1cnc(Cl)nc1)c1ccc(F)c(F)c1 | –
CC(C)(O)CCc1cccc(C(=O)NCCCc2ccccn2)c1 | –
Cn1c(=O)n(C)c2cc(S(=O)(=O)Nc3ccc4c(c3)OCO4)ccc21 | –
Cc1nn(C(=O)CCC(=O)N2CCC(Cc3nncn3CC3CC3)CC2)c2ccccc12 | + | MTase-Glo ctr=–
Cc1ccc(NC(=O)CSc2nnc3n(Cc4ccccc4)c(=O)c4ccccc4n23)cc1C | –
COc1cccc(C2c3cccn3-c3sc4c(c3CN2C(=O)Nc2ccc(C)c(F)c2)CCCC4)c1 (configuration not stated) | –
Cc1nnc(-c2cc(-c3ccccc3Oc3ccccc3)ccn2)n1C | –
Cc1noc(C)c1-c1nccc2c(=O)cc(-c3ccccn3)oc12 | –
CC(C)CCn1c(=O)c2ccccc2n2c(SCC(=O)Nc3cc(F)ccc3F)nnc12 | –
CCOC(=O)c1cc2n(n1)CC(C)(C(=O)NC1CCCCC1)N(c1ccc(C)cc1Cl)C2=O (configuration not stated) | –
COc1cc(/C=C/C(=O)OC[C@H]2O[C@H](O[C@]3(CO)O[C@H](CO)[C@@H](O)[C@@H]3O)[C@H](O)[C@@H](O)[C@@H]2O)cc(OC)c1O | –
Cc1ccc2nc(CN(C)C(=O)C3CCC(=O)N(C4CCCCCC4)C3)[nH]c2c1 (configuration not stated) | + | MTase-Glo ctr=–
CC1CCC(NC(=O)C2(C)Cn3c(ccc3-c3ccccc3)C(=O)N2CCc2cccs2)CC1 (configuration not stated) | –
OC[C@H]1O[C@@H](n2cnc3c(NC4CCCC4)ncnc32)[C@H](O)[C@@H]1O | –
CCCn1c(=O)c2ccc(C(=O)NC3CCCCC3)cc2n2c(=O)n(CC(=O)c3ccc(C)cc3)nc12 | –
CC1(C(=O)NC2CCCCC2)Cn2c(ccc2-c2ccco2)C(=O)N1CCc1ccc(Cl)cc1 (configuration not stated) | –
O=C(CCC[C@@H]1[C@H]2CCCN3CCC[C@@H](CN1Cc1ccccc1)[C@@H]23)Nc1cccnc1 | + | MTase-Glo ctr=–
COc1cccc(CNC(=O)CNC(=O)C2(C)Cn3c(cc4ccccc43)C(=O)N2C)c1 (configuration not stated) | –
CCC(C(=O)NCc1ccc2c(c1)OCO2)n1ccc2cc(S(=O)(=O)N3CCCCC3)ccc21 (configuration not stated) | –
CC1CCC(NC(=O)C2(C)Cn3c(cc4sccc43)C(=O)N2Cc2ccccc2F)CC1 (configuration not stated) | –
CC1(C(=O)NC2CCCC2)COc2c(oc3ccccc23)C(=O)N1Cc1cccc(Br)c1 (configuration not stated) | –
COc1cccc(NC(=O)c2cc3n(n2)CC(C)(C(=O)NC2CCCCCC2)N(C)C3=O)c1 (configuration not stated) | –
SMILES | Methyltransferases | others
Cc1ccc(N2C(=O)c3cc4occc4n3CC2(C)C(=O)NC2CCCCCCC2)cc1 (configuration not stated) | –
CCN1C(=O)c2c(C(=O)NCc3cc(OC)ccc3OC)ncn2CC1(C)C(=O)NC1CCCC1 (configuration not stated) | –
O=C(Nc1ccc2c(N3CCCC3)ncnc2c1)c1cc(F)ccc1Cl | + | MTase-Glo ctr=–
CN(CCc1nc2ccc(Cl)cc2[nH]1)c1cc(C2CC(O)C2)nc(N)n1 (configuration not stated) | + | MTase-Glo ctr=–
O=C(c1ccc(C2CCCNC2)cc1)N1CCN(c2ccncc2)CC1 (configuration not stated) | + | MTase-Glo ctr=–
Cc1ccc(Cn2c(=O)c3ccccc3n3c(CCC(=O)N4CC=C(c5ccccc5)CC4)nnc23)cc1 | –
CC(C)Cn1c(=O)c2ccc(C(=O)NC3CCCC3)cc2n2c(=O)n(Cc3ccc(Cl)cc3)nc12 | –
O=C(NCCc1ccccc1)c1ccc2c(=O)nc3c(-c4cccc(C(F)(F)F)c4)n[nH]n3c2c1 | –
COc1ccc(CNC(=O)C2(C)Cn3cnc(C(=O)NC4CCCCC4)c3C(=O)N2C2CC2)cc1 (configuration not stated) | –
CC(C)OCCCNC(=O)CCc1nnc2n(Cc3ccc(F)cc3)c(=O)c3ccccc3n12 | –
N#Cc1cc(-c2ccnc(Nc3ccc(N4CCOCC4)cc3)n2)ccc1OC1CCOCC1 | –
CC1CCCCN1CCNC(=O)CCCc1nnc2n3nc(-c4ccccc4)nc3c3ccccc3n12 (configuration not stated) | –
Cc1ccc(CNC(=O)CCn2ccc3cc(S(=O)(=O)N4CCC(C)CC4)ccc32)cc1 | –
CCOC(=O)c1cc2n(n1)CC(C)(C(=O)NC1CCCCCC1)N(c1ccc3c(c1)OCO3)C2=O (configuration not stated) | –
COc1ccc(-c2[nH]ncc2CN2CC[C@H]3CC[C@@H](C2)N3)cc1 | + | MTase-Glo ctr=–

High-throughput results deposited in PubChem BioAssay by National Center for Advancing Translational Sciences (NCATS).
